According to PubChem BioAssay AID1159580 (chemical genetic matrix, 2015):
“And” between values parts separate entries of the source, which are not always exact repeats. Equal values may be shown once. Out of some 5,500 compounds screened, about 2,000 (36%) were called active. Not shown: some 18% with an inconclusive outcome. Cut-off read from the data, not from the text of the source: active = normalized growth mostly below about 0.91 (no sharp cut-off); inconclusive = no clear call, values can overlap the other calls; inactive = mostly above about 0.92. The list shows a part of the results.

Assay: chemical genetic growth profiling, strain panel (AID 1159580);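 note: tested at 20 µM; growth read once vehicle control cultures reached saturation at 30 °C; 1 = growth at the plate median or of vehicle wells; lower values mean less growth of the strain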
Conditions: S. cerevisiae deletion strains, growth OD

Measured: normalized growth

O=c1c(-c2ccc(O)cc2)coc2cc(O)ccc12
inactive: locus YAL013W, strain DEP1, stronger effect = lower value 0.964 | locus YAL021C, strain ccr4, stronger effect = lower value 0.996 | locus YAL026C, strain drs2, stronger effect = lower value 0.983 | locus YAL030W, strain snc1, stronger effect = lower value 0.989 | locus YAL040C, strain CLN3, stronger effect = lower value 1.01 | locus YBL061C, strain skt5, stronger effect = lower value 0.983 | locus YBR009C, strain hhf1, stronger effect = lower value 0.97 | locus YBR021W, strain FUR4, stronger effect = lower value 0.924 | locus YBR023C, strain chs3, stronger effect = lower value 0.978 | locus YBR171W, strain sec66, stronger effect = lower value 0.969 | locus YBR229C, strain ROT2, stronger effect = lower value 1.01 | locus YBR231C, strain swc5, stronger effect = lower value 0.986 | locus YBR279W, strain paf1, stronger effect = lower value 0.999 | locus YCL011C, strain gbp2, stronger effect = lower value 0.98 | locus YCL016C, strain dcc1, stronger effect = lower value 0.977 | locus YCL029C, strain bik1, stronger effect = lower value 0.983 | locus YCL061C, strain MRC1 (second series), stronger effect = lower value 1.01 | locus YCL061C, strain MRC1, stronger effect = lower value 0.975 | locus YCL069W, strain vba3, stronger effect = lower value 0.995 | locus YCR088W, strain abp1, stronger effect = lower value 0.987 | locus YDL005C, strain med2, stronger effect = lower value 0.976 | locus YDL035C, strain GPR1, stronger effect = lower value 1.01 | locus YDL040C, strain nat1, stronger effect = lower value 0.987 | locus YDL074C, strain BRE1, stronger effect = lower value 0.97 | locus YDL101C, strain DUN1, stronger effect = lower value 1.01 | locus YDL134C, strain PPH21, stronger effect = lower value 1 | locus YDL185W, strain tfp1, stronger effect = lower value 0.987 | locus YDL192W, strain arf1, stronger effect = lower value 1.01 | locus YDR001C, strain nth1, stronger effect = lower value 0.984 | locus YDR069C, strain doa4, stronger effect = lower value 0.985 | locus YDR101C, strain arx1, stronger effect = lower value 0.964 | locus YDR137W, strain rgp1, stronger effect = lower value 1 | locus YDR150W, strain NUM1, stronger effect = lower value 0.984 | locus YDR159W, strain sac3, stronger effect = lower value 0.974 | locus YDR162C, strain NBP2, stronger effect = lower value 1 | locus YDR195W, strain ref2 1.04 | locus YDR297W, strain sur2, stronger effect = lower value 0.978 | locus YDR318W, strain mcm21, stronger effect = lower value 0.99 | locus YDR334W, strain swr1, stronger effect = lower value 1 | locus YDR335W, strain msn5, stronger effect = lower value 0.992 | locus YDR363W, strain ESC2, stronger effect = lower value 1.01 | locus YDR388W, stronger effect = lower value 0.98 | locus YDR392W, strain spt3, stronger effect = lower value 0.849 | locus YDR502C, strain sam2, stronger effect = lower value 0.951 | locus YEL003W, strain gim4, stronger effect = lower value 0.989 | locus YEL037C, strain rad23, stronger effect = lower value 0.985 | locus YEL061C, strain CIN8 (second series), stronger effect = lower value 0.996 | locus YEL061C, strain CIN8, stronger effect = lower value 1.01 | locus YER002W, strain NOP16, stronger effect = lower value 0.992 | locus YER015W, strain faa2, stronger effect = lower value 0.993 | locus YER016W, strain bim1, stronger effect = lower value 0.982 | locus YER110C, stronger effect = lower value 0.974 | locus YER111C, strain swi4, stronger effect = lower value 0.98 | locus YER155C, strain BEM2 (second series), stronger effect = lower value 0.972 | locus YER155C, strain BEM2, stronger effect = lower value 0.992 | locus YER167W, strain BCK2, stronger effect = lower value 1 | locus YFR010W, strain ubp6, stronger effect = lower value 0.982 | locus YGL078C, strain dbp3, stronger effect = lower value 0.977 | locus YGL086W, strain mad1, stronger effect = lower value 0.969 | locus YGL167C, strain pmr1, stronger effect = lower value 0.981 | locus YGL173C, strain kem1, stronger effect = lower value 0.971 | locus YGL227W, strain vid30, stronger effect = lower value 0.984 | locus YGL240W, strain doc1, stronger effect = lower value 0.958 | locus YGL248W, strain PDE1, stronger effect = lower value 1.01 | locus YGL253W, strain hxk2, stronger effect = lower value 0.956 | locus YGR078C, strain PAC10, stronger effect = lower value 0.965 and 1.01 | locus YGR135W, strain pre9, stronger effect = lower value 0.957 | locus YGR229C, strain SMI1, stronger effect = lower value 0.974 | locus YGR252W, strain gcn5, stronger effect = lower value 0.825 | locus YHR013C, strain ard1, stronger effect = lower value 0.959 | locus YHR027C, strain rpn1, stronger effect = lower value 0.995 | locus YHR030C, strain SLT2, stronger effect = lower value 1.01 and 1.02 | locus YHR079C, strain IRE1 (second series), stronger effect = lower value 0.993 | locus YHR079C, strain IRE1, stronger effect = lower value 0.999 | locus YHR094C, strain hxt1, stronger effect = lower value 0.99 | locus YHR129C, strain ARP1, stronger effect = lower value 1.01 | locus YHR142W, strain chs7, stronger effect = lower value 0.943 | locus YHR200W, strain rpn10, stronger effect = lower value 0.979 | locus YIL066C, strain RNR3, stronger effect = lower value 1.02 | locus YIL073C, strain SPO22, stronger effect = lower value 0.951 | locus YIL125W, strain kgd1, stronger effect = lower value 0.988 | locus YIR030C, strain dcg1, stronger effect = lower value 0.978 | locus YJL092W, strain hpr5, stronger effect = lower value 0.981 | locus YJL095W, strain BCK1 (second series), stronger effect = lower value 0.98 | locus YJL095W, strain BCK1, stronger effect = lower value 0.977 and 1.03 | locus YJL115W, strain asf1, stronger effect = lower value 0.994 | locus YJL129C, strain trk1, stronger effect = lower value 0.969 | locus YJL134W, strain LCB3, stronger effect = lower value 1.01 | locus YJL154C, strain vps35, stronger effect = lower value 0.986 | locus YJL164C, strain tpk1, stronger effect = lower value 0.966 | locus YJL166W, strain qcr8, stronger effect = lower value 0.963 | locus YJL168C, strain set2, stronger effect = lower value 0.99 | locus YJL187C, strain SWE1 (second series), stronger effect = lower value 0.987 | locus YJL187C, strain SWE1, stronger effect = lower value 0.984 | locus YJR043C, strain POL32, stronger effect = lower value 0.994 | locus YJR066W, strain TOR1, stronger effect = lower value 0.989 | locus YKL009W, strain mrt4, stronger effect = lower value 0.951 | locus YKL068W, stronger effect = lower value 1 | locus YKL085W, strain MDH1 (second series), stronger effect = lower value 1.01 | locus YKL085W, strain MDH1, stronger effect = lower value 1.01 | locus YKL160W, strain elf1, stronger effect = lower value 0.971 | locus YKR001C, strain vps1, stronger effect = lower value 0.963 | locus YKR026C, strain gcn3, stronger effect = lower value 0.976 | locus YKR091W, strain srl3, stronger effect = lower value 0.982 | locus YLL001W, strain dnm1, stronger effect = lower value 0.945 | locus YLL026W, stronger effect = lower value 0.976 | locus YLL041C, strain sdh2, stronger effect = lower value 0.986 | locus YLR027C, strain aat2, stronger effect = lower value 0.973 | locus YLR039C, strain RIC1, stronger effect = lower value 1.05 | locus YLR058C, strain SHM2, stronger effect = lower value 1 | locus YLR102C, strain apc9, stronger effect = lower value 0.998 | locus YLR113W, strain HOG1, stronger effect = lower value 0.933 | locus YLR221C, strain rsa3, stronger effect = lower value 0.953 | locus YLR258W, strain gsy2, stronger effect = lower value 0.978 | locus YLR262C, strain YPT6 (second series), stronger effect = lower value 0.969 | locus YLR262C, strain YPT6, stronger effect = lower value 1.09 | locus YLR268W, strain sec22, stronger effect = lower value 0.949 | locus YLR320W, strain mms22, stronger effect = lower value 0.939 | locus YLR330W, strain CHS5, stronger effect = lower value 1 | locus YLR342W, strain FKS1 (second series), stronger effect = lower value 0.997 | locus YLR342W, strain FKS1, stronger effect = lower value 0.987 | locus YLR357W, strain rsc2, stronger effect = lower value 0.941 | locus YLR370C, strain arc18, stronger effect = lower value 0.982 | locus YLR371W, strain rom2, stronger effect = lower value 0.985 | locus YLR384C, strain iki3, stronger effect = lower value 1 | locus YLR418C, strain cdc73, stronger effect = lower value 0.888 | locus YML016C, strain PPZ1, stronger effect = lower value 1.02 | locus YML032C, strain rad52, stronger effect = lower value 0.977 | locus YML120C, strain ndi1, stronger effect = lower value 0.991 | locus YML124C, strain tub3, stronger effect = lower value 0.98 | locus YMR058W, strain fet3, stronger effect = lower value 0.981 | locus YMR078C, strain ctf18, stronger effect = lower value 0.979 | locus YMR125W, strain sto1, stronger effect = lower value 0.99 | locus YMR129W, stronger effect = lower value 0.989 | locus YMR205C, strain PFK2, stronger effect = lower value 0.957 | locus YMR223W, strain ubp8, stronger effect = lower value 0.978 | locus YMR231W, strain pep5, stronger effect = lower value 0.992 | locus YMR307W, strain GAS1, stronger effect = lower value 0.951 and 1.01 | locus YNL067W, strain RPL9B, stronger effect = lower value 0.966 | locus YNL071W, strain lat1, stronger effect = lower value 0.979 | locus YNL128W, strain TEP1, stronger effect = lower value 1 | locus YNL153C, strain GIM3, stronger effect = lower value 0.982 and 1.04 | locus YNL175C, strain NOP13, stronger effect = lower value 0.994 | locus YNL183C, strain NPR1, stronger effect = lower value 0.993 | locus YNL197C, strain WHI3, stronger effect = lower value 0.979 | locus YNL209W, strain ssb2, stronger effect = lower value 0.99 | locus YNL224C, strain SQS1, stronger effect = lower value 1 | locus YNL233W, strain BNI4, stronger effect = lower value 0.966 | locus YNL248C, strain rpa49, stronger effect = lower value 0.97 | locus YNL250W, strain rad50, stronger effect = lower value 1.01 | locus YNL271C, strain bni1, stronger effect = lower value 0.985 | locus YNL298W, strain CLA4, stronger effect = lower value 0.997 | locus YNL307C, strain MCK1, stronger effect = lower value 0.97 | locus YNL322C, strain KRE1 (second series), stronger effect = lower value 0.966 | locus YNL322C, strain KRE1, stronger effect = lower value 1 | locus YNR049C, strain mso1, stronger effect = lower value 0.985 | locus YNR052C, strain pop2, stronger effect = lower value 0.988 | locus YOL006C, strain TOP1, stronger effect = lower value 0.931 | locus YOL012C, strain htz1 0.695 | locus YOL147C, strain pex11, stronger effect = lower value 0.982 | locus YOR001W, strain rrp6, stronger effect = lower value 1 | locus YOR061W, strain CKA2, stronger effect = lower value 1.02 | locus YOR069W, strain VPS5, stronger effect = lower value 1.01 | locus YOR070C, strain gyp1, stronger effect = lower value 0.982 | locus YOR080W, strain dia2, stronger effect = lower value 0.98 | locus YOR083W, strain WHI5 (second series), stronger effect = lower value 1.05 | locus YOR083W, strain WHI5, stronger effect = lower value 0.945 | locus YOR106W, strain vam3, stronger effect = lower value 0.954 | locus YOR136W, strain idh2, stronger effect = lower value 0.97 | locus YOR144C, strain elg1, stronger effect = lower value 0.985 | locus YOR184W, strain ser1, stronger effect = lower value 0.935 | locus YOR231W, strain MKK1, stronger effect = lower value 1.03 | locus YOR265W, strain rbl2, stronger effect = lower value 0.985 | locus YOR270C, strain vph1, stronger effect = lower value 0.913 | locus YOR290C, strain snf2, stronger effect = lower value 0.902 | locus YOR316C, strain cot1, stronger effect = lower value 0.986 | locus YPL051W, strain arl3, stronger effect = lower value 0.988 | locus YPL055C, strain LGE1, stronger effect = lower value 0.958 | locus YPL078C, strain atp4, stronger effect = lower value 0.956 | locus YPL106C, strain sse1, stronger effect = lower value 0.935 | locus YPL240C, strain hsp82, stronger effect = lower value 1 | locus YPL241C, strain CIN2, stronger effect = lower value 1 | locus YPL256C, strain CLN2, stronger effect = lower value 0.992 | locus YPR119W, strain clb2, stronger effect = lower value 0.984 | locus YPR141C, strain kar3, stronger effect = lower value 0.997 | locus YPR163C, strain tif3, stronger effect = lower value 0.982 | locus YPR167C, strain met16, stronger effect = lower value 0.984 | strain wtn01, stronger effect = lower value 0.953
